Test results published in PubChem BioAssay.
Several values for one entry are separate records, joined by “and”; a condition that tells them apart may be missing. Equal values may be shown once.

Experiment: Plasmodium falciparum growth inhibition, primary screen, strain 3D7, DAPI fluorescence, 100 nL (AID 1184);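 also: parasites grown inside human red blood cells in medium with human serum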
Settings: P. falciparum 3D7 growth, 3 d, higher = more signal

Row | Structure (SMILES) | z-score
1 | C=CCN(CCCC)C(=O)C1N(CCOCCO)C(=O)C2C(C(=O)O)C3C=CC21O3 (configuration not stated) | 0.172 and 0.134
2 | C=CCN(C(=O)C1N(C(C)(C)CO)C(=O)C2C(C(=O)O)C3C=CC21O3)C(C)(C)C (configuration not stated) | 0.214 and -0.208
3 | C=CCN(C(=O)C1N(CCOCCO)C(=O)C2C(C(=O)O)C3C=CC21O3)c1ccc(OC)cc1 (configuration not stated) | 0.301 and -0.0133
4 | O=C1NC(=O)C2C1C=CC(C(O)c1ccc([N+](=O)[O-])cc1)N2Nc1ccc(Cl)cc1Cl (configuration not stated) | 0.698 and 0.664
5 | CCOC(=O)C[C@H]1[C@H](OC(=O)c2ccccc2-c2ccccc2)[C@@H](NC(=O)c2ccccc2)c2cc(OCCCO)ccc2N1C(=O)c1ccc2ccccc2n1 | -0.345 and 0.0894
6 | COC(=O)[C@@]1(Cc2ccc(F)cc2)[C@H]2c3cc(C(=O)N4CCCC4)n(Cc4c(CO)[nH]cc(C)c4=O)c3C[C@H]2CN1C(=O)c1ccccc1 | -1.4 and -1.6
7 | CC(CO)N1C(=O)[C@@H]2C3C(=O)OCCC=C[C@H]3OC23C=CCN(c2ccc4ccccc4c2)C(=O)[C@@H]13 (some centres not stated) | -0.526 and 0.0547
8 | C=CCN(C(=O)C1N(C(C)(C)CO)C(=O)C2C(C(=O)O)C3C=CC21O3)c1ccc(OC)cc1 (configuration not stated) | -0.445 and 0.004
9 | C=CCN(C(=O)C(c1cccs1)N(C(=O)/C=C\C(=O)O)c1ccc(CCO)cc1)C(C)(C)C (configuration not stated) | -0.21 and -0.719
10 | C=C[C@@H](OC)[C@H](O)c1ccc(OC)c(O)c1 | -0.151 and -0.337
11 | C=CCN(CCCCC)C(=O)C(c1cccs1)N(C(=O)/C=C\C(=O)O)c1ccc(CCO)cc1 (configuration not stated) | 0.653 and 0.454
12 | C=CCN(C(=O)C(c1cccs1)N(C(=O)/C=C\C(=O)O)c1c(Cl)cccc1CO)c1ccc(OC)cc1 (configuration not stated) | 0.734 and 1.62
